Molecules are shown by their SMILES. Records with an inconclusive call do not appear. Active and inactive are the calls of the source. The calls were made as follows: active = hit-call score of the fitted dose curve at least 0.9, where 1 is the maximum; inconclusive = response in the unintended direction; inactive = score below 0.9.

This assay has as its system TPO (gene 7173). The experiment in a line: CCTE_GLTED_hTPO: CCTE's human Thyroperoxidase (hTPO) Inhibition Assay, Great Lakes Toxicology and Ecology Division (GLTED) Lab. The method, then: CCTE_GLTED_hTPO is a cell-free, single-readout assay designed to test the inhibitory activity of chemicals toward human thyroperoxidase (TPO) protein. Uninhibited enzyme converts Amplex UltraRed to a fluorescent product. Measurements were taken 0.5 hour after chemical dosing in a 96-well plate. CCTE_GLTED_hTPO is the assay component measured from the CCTE_GLTED_hTPO assay. It is designed to make measurements of enzyme activity, a form of enzyme reporter, as detected with […] by Fluorescence technology.Data from the assay component CCTE_GLTED_hTPO was analyzed at the assay endpoint CCTE_GLTED_hTPO in the positive analysis fitting direction relative to DMSO as the negative control and baseline of activity. Using a type of enzyme reporter (the Amplex UltraRed assay), loss-of-signal activity can be used to understand decreased peroxidase activity in the presence of excess […]. To generalize the intended target to other relatable targets, this assay endpoint is annotated to the 'oxidoreductase' intended target family, where the subfamily is 'peroxidase'.
[…]
What is called AC50 is the concentration giving half of the maximal activity seen. On to `FC(F)(F)C(F)(F)C(F)(F)C(F)(F)C(F)(F)C(F)(F)C(F)(F)C(F)(F)CCS`, for which the AC50 was 50 µM (active).
The same measure, in the same setting: the value for `CN(C(=O)C(F)(F)C(F)(F)C(F)(F)F)[Si](C)(C)C` was 59.5 µM (active).
In the case of `FC(F)(F)C(F)(F)C(F)(F)C(F)(F)C(F)(F)C(F)(F)CCS`, the compound was called inactive.
On to `O=C(Cl)C(F)(F)C(F)(F)C(F)(F)C(=O)Cl`, for which the AC50 was 150 µM (active).
The same measure, in the same setting: the value for `O=C(O)C(F)(F)C(F)(F)C(F)(F)C(F)(F)C(F)(F)C(F)(F)C(F)(F)C(F)(F)Cl` was 278 µM (active); that for `O=S(=O)(OCC(F)(F)F)C(F)(F)C(F)(F)C(F)(F)C(F)(F)F` was 42.2 µM (active).
Consider `O=C(Cl)C(F)(F)C(F)(F)C(F)(F)C(F)(F)C(F)(F)C(F)(F)C(F)(F)C(F)(F)F`, for which the call was inactive.
Consider `O=C(O)C(F)(OC(F)(F)C(F)(OC(F)(F)C(F)(F)C(F)(F)F)C(F)(F)F)C(F)(F)F` (centres undefined), for which the AC50 is 13.1 µM (active).
Still for that read-out and setting: to `FC(F)=C(F)C(F)(F)C(F)(F)C(F)(F)C(F)(F)C(F)(F)C(F)(F)F` belongs 30.9 µM (active); to `Cn1cc[nH]c1=S`, 0.127 µM (active); to `O=C(O)C(F)(OC(F)(F)C(F)(OC(F)(F)C(F)(OC(F)(F)C(F)(F)C(F)(F)F)C(F)(F)F)C(F)(F)F)C(F)(F)F` (centres undefined), 0.0612 µM (active).
On the same count and under the same terms, to `O=S(=O)(Cl)C(F)(F)C(F)(F)C(F)(F)C(F)(F)C(F)(F)C(F)(F)C(F)(F)C(F)(F)F` belongs 276 µM (active).
On to `O=C(O)C(F)(F)C(F)(F)C(F)(F)C(F)(F)C(F)(F)C(F)(F)C(F)(F)C(F)(F)C(F)(F)C(F)F`, for which the compound was called inactive.
Take `O=C(Cl)C(F)(F)C(F)(F)C(F)(F)C(F)(F)C(F)(F)C(F)(F)F`: the AC50 is 48.3 µM (active).

Values taken from PubChem BioAssay AID2284326 (EPA ToxCast).
